In the supplement of paper PMC4371806:
Whole data set: some 2,300 compounds, median “plate-normalized OD600 growth (mean of duplicates)” near 0.29, cut for the lowest 2% near 0.22. Shown is part of a subset that was picked to be rich in the lowest values.

System: Escherichia coli BW25113
Assay: plate-normalized OD600 growth (mean of duplicates) (OD600 (normalized)); higher = more growth (less inhibition)
Conditions: 10 µM
Protocol: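 E. coli BW25113 in LB (100 µl, 96-well, no shaking) was exposed to 10 µM of each compound from a ~30,000-member library and grown at 37°C for 24 h or 15°C for 48 h, in duplicate. Growth was read as OD600 and the duplicate ODs were normalized across screening plates to correct plate-to-plate variation. Hits were >3σ below the mean OD600 at 15°C and <2σ below the mean at 37°C.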

Compound | plate-normalized OD600 growth (temperature: 15°C, 48 h) | plate-normalized OD600 growth (temperature: 37°C, 24 h)
COc1ccc(OC)c(NC(=O)c2ccc(N3C(=O)/C(=C/c4ccc(Cl)cc4)N=C3c3ccccc3)cc2)c1 | 0.216 | 0.634
COc1ccc(NC(=O)/C=C/c2cccc(Oc3ccccc3)c2)cc1 | 0.245 | 0.633
O=C(Nc1nc(-c2ccccc2)cs1)C1CC(O)CN1C(=O)Oc1ccccc1 (stereo unspecified) | 0.263 | 0.648
CC(C)(C)n1ncc(N/N=C/c2ccc(Cl)cc2)c(Cl)c1=O | 0.238 | 0.605
N#CC1=C(N)Oc2n[nH]c(-c3cccs3)c2C12C(=O)Nc1ccc([N+](=O)[O-])cc12 (stereo unspecified) | 0.265 | 0.618
CC1CCN(CCC(=O)Nc2ccc(Cl)cc2)CC1 | 0.261 | 0.643
CCOC(=O)c1c(N)oc2c(-c3ccc(C)c(Cl)c3)c3c(C(=O)OCC)c(N)oc3cc12 | 0.218 | 0.622
O=C(O)c1ccc(Br)c(NC(=O)C2C3C=CC(C3)C2C(=O)O)c1 (stereo unspecified) | 0.248 | 0.604
O=C(CC(=O)Nc1cccc(Cl)c1)N/N=C\c1ccccc1 | 0.246 | 0.616
Cc1cc(NC(=NS(=O)(=O)c2ccc(Br)cc2)c2ccccc2)c(Cl)c(C)c1O | 0.214 | 0.634
Cc1onc(-c2ccccc2Cl)c1C(=O)Nc1ccc(S(=O)(=O)Nc2nccs2)cc1 | 0.246 | 0.614
Nc1c(C(=O)c2ccc(Br)cc2)sc2nc(-c3ccccc3)cc(-c3ccccc3)c12 | 0.256 | 0.621
CC(C)(C)OC(=O)NC(Cc1ccc(OCc2ccccc2)cc1)C(=O)O (stereo unspecified) | 0.26 | 0.615
COc1ccc(-c2cc(C(F)(F)F)n3nc(C(=O)NC(C)(C)C)c(Cl)c3n2)cc1OC | 0.245 | 0.619
CCCCOc1cccc(NC(=O)CCSc2nccn2C)c1 | 0.25 | 0.643
CC(=O)C1C(=O)CC(C)(O)C(C(C)=O)C1c1ccc(Br)cc1 (stereo unspecified) | 0.25 | 0.616
Cc1ccc(C=Nc2ccc(-c3ccc(N=Cc4ccc(C)o4)c(C)c3)cc2C)o1 | 0.224 | 0.622
COc1ccc2[nH]c(C)c(CCNS(=O)(=O)c3cc(Cl)ccc3Cl)c2c1 | 0.249 | 0.606
CCC(C)(C)C1CCc2sc3nc[nH]c(=O)c3c2C1 (stereo unspecified) | 0.248 | 0.626
Clc1cccc(Cl)c1/C=N/Nc1nncc(-c2ccccc2)n1 | 0.186 | 0.641
C=CCn1c(Sc2ncc([N+](=O)[O-])s2)n[nH]c1=O | 0.181 | 0.588
Cc1nnsc1C(=O)Nc1ccc(CN2CCS(=O)(=O)CC2)cc1 | 0.244 | 0.614
N#CC(C(=O)Nc1cccc(C(F)(F)F)c1)C(=S)Nc1ccccc1Cl (stereo unspecified) | 0.254 | 0.644
Cc1nc(Nc2ccc(F)cc2)c2oc3ccccc3c2n1 | 0.245 | 0.613

Compound | plate-normalized OD600 growth (temperature: 15°C, 48 h) | plate-normalized OD600 growth (temperature: 37°C, 24 h)
Cc1c(NC(=O)c2ccc(N)cc2)c(=O)n(-c2ccccc2)n1C | 0.248 | 0.629
COC(=O)CN1C(=O)C2(C(C#N)=C(N)Oc3n[nH]c(C)c32)c2ccccc21 (stereo unspecified) | 0.207 | 0.65
CC(C)CSc1ncnc2scc(-c3ccccc3)c12 | 0.235 | 0.631
CCOc1cc(/C=N/n2cnc3sc4c(c3c2=O)CCCC4)cc(Br)c1OCc1ccc(Cl)cc1 | 0.245 | 0.619
COc1cc(C=NCc2ccco2)ccc1O | 0.242 | 0.622
CCC(=O)Nc1nc2ccc(C)cc2s1 | 0.246 | 0.603
CCOC(=O)/C(C(C)=O)=C1/SCC(C)S1 (stereo unspecified) | 0.235 | 0.609
O=C(Nc1ccc(Cl)cc1Cl)c1cnccn1 | 0.245 | 0.607
Cc1ccc(S(=O)(=O)N=C(Nc2ccc(O)c(Cl)c2)c2ccccc2)cc1 | 0.232 | 0.618
Cc1c(Br)sc2ccc(Cl)cc12 | 0.247 | 0.612
O=C(Nc1ccccc1C(=O)NC1CCCCNC1=O)c1cccs1 (stereo unspecified) | 0.253 | 0.638
Nc1[nH]c(=O)c(CO)c(N)c1S(=O)(=O)c1ccccc1 | 0.211 | 0.632
CCc1nc(N)c(C#N)c(-c2ccccc2)c1C | 0.239 | 0.61
O=C1CC2(CCCC2)C(=O)N1CCNc1nccc(C(F)(F)F)n1 | 0.261 | 0.637
Cc1cc(O)c(C)c(O)c1/C=N/NC(=O)CNC(=O)c1ccco1 | 0.245 | 0.61
c1ccc(OCCOc2ccccn2)nc1 | 0.25 | 0.612
Cc1ccc2nc(Cl)c(C=Nc3ccccn3)cc2c1 | 0.226 | 0.611
CC(C)Nc1nc(Cl)nc(Nc2cccc(C(F)(F)F)c2)n1 | 0.262 | 0.62
O=C(COc1ccc(/C=N/NC(=O)CO)cc1)NCC1CCCO1 (stereo unspecified) | 0.227 | 0.668
CCOC(=O)COc1nc(-c2ccccc2)cc(-c2ccccc2)c1C#N | 0.251 | 0.629
O=C(O)c1oc(C(=O)O)c(OCc2ccccc2)c1OCc1ccccc1 | 0.263 | 0.637
O=C1C(Cl)=C(Oc2cc(Cl)c(Cl)cc2Cl)C(=O)c2ccccc21 | 0.211 | 0.613
O=C(COc1ccc(C(F)(F)F)cc1[N+](=O)[O-])Nc1cccc(C(F)(F)F)c1 | 0.264 | 0.633
NC(=O)C1CCN(CCC(=O)Nc2ccccc2)CC1 | 0.208 | 0.651
